Data taken from PubChem BioAssay (Tox21).
The source made the active and inactive calls. Entries that show only a call come without a potency. Calls follow the shape of the full dose curve.

What follows are compounds tested against Acetylcholinesterase (Homo sapiens) (UniProt P22303) (assay: Acetylcholinesterase (AChE) small molecule antagonists: enzyme-based qHTS assay (AID 1347397; also: nearly all actives have a fitted effect of over 55% in size)). Conditions: Potency: AChE enzyme activity inhibition; outcome: AChE enzyme activity inhibition; series mostly up to 115 µM.
Sequence of Acetylcholinesterase (Homo sapiens) (P22303 whole entry, looked up): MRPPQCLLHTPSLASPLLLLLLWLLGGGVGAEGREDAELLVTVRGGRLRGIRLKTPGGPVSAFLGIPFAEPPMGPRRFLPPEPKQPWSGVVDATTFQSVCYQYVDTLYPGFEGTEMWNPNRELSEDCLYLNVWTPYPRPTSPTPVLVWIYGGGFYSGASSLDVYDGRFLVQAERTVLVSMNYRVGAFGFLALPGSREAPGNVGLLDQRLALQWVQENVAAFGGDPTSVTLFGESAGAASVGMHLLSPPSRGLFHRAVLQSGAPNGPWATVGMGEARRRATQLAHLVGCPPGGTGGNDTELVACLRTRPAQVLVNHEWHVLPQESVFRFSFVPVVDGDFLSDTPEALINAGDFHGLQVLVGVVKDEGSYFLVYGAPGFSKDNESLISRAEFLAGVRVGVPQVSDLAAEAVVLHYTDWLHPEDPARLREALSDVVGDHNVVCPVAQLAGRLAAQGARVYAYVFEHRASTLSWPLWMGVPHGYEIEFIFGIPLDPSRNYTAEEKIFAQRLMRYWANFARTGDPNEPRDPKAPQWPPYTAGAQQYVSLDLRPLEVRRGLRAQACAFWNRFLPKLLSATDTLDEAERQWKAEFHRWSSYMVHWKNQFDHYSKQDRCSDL
Source text: National Center for Advancing Translational Sciences [NCATS]
Division of Preclinical Innovation [DPI]
U.S. Environmental Protection Agency [EPA]
National Institutes of Environmental Health Sciences [NIEHS]
National Toxicology Program [NTP]
U.S. Food and Drug Administration [FDA]
Acetylcholinesterase (AChE) is the primary cholinesterase in the body that hydrolyzes a key neurotransmitter, acetylcholine. Inhibition of AChE activity can lead to neurotoxicity. The known inhibitors include organophosphorous pesticides (OP), chemical warfare agents, drugs, and various phytochemicals.
An enzyme-based assay with the recombinant human AChE and Amplite Colormetric acetylcholinesterase assay kit (AAT Bioquest, Sunnyvale, CA) was used to evaluate the chemicals in the Tox21 10K library that inhibit AChE activity. The assay uses 5, 5-dithiobis-(2-nitrobenzoic acid) (DTNB) to quantify the thiocholine produced from the hydrolysis of acetylthiocholine by AChE.
Tox21 Assay Protocol Summary:
For the enzyme-based AChE assay, recombinant human AChE (50 mU/mL) in 4 uL/well was dispensed into black, clear-bottom 1536-well plates using a Multidrop Combi dispenser (Thermo Scientific, MA). Then, 23 nL of compound or DMSO (vehicle control) was transferred into the assay plates by a Pintool Station (Wako Automation, CA). The plates were incubated for 30 min at room temperature, followed by the addition of 4 uL of colorimetric detection cocktail solution (DTNB, acetylthiocholine) into each well using a Flying Reagent Dispenser (Beckman Coulter, CA) and then 10 min incubation at room temperature.
In the case of `O=[N+]([O-])c1ccc(F)cc1F`, the Potency is reported as “inactive”.
For `C=C(C)C(=O)OCCC[Si](OC)(OC)OC`, the Potency was “inactive”.
`CCn1cc(C(=O)O)c(=O)c2cnc(N3CCNCC3)nc21` was tested, and the Potency was “inactive”.
`CCc1nnc(NS(=O)(=O)c2ccc(N)cc2)s1` was tested, and the Potency was “inactive”.
`O=C(c1ccccc1)c1ccc2n1CCC2C(=O)O` (stereo not given) was tested, and the Potency was “inactive”.
For `COc1ccccc1NC(=O)CC(C)=O`, the Potency was “inactive”.
`FC(F)(F)c1cccc(Cl)c1` was tested, and the Potency was “inactive”.
With `COCCc1ccc(OCC2CO2)cc1` (stereo not given) the Potency was “inactive”.
`C/C=C\C/C=C/CCCCCCCCOC(C)=O` was tested, and the Potency was “inactive”.
With `CCCCC(CC)COC(=O)c1ccccc1` (stereo not given) the Potency was “inactive”.
`N[C@@H](CCC(=O)Nc1ccc([N+](=O)[O-])cc1)C(=O)O` was tested, and the Potency was “inactive”.
For `O=c1oc2c(O)c(O)cc3c(=O)oc4c(O)c(O)cc1c4c23`, the activity change, negative = inhibition was 3.59% [at 23.6 µM] (inactive).
In the case of `CCc1cccc(C)c1N`, the Potency is reported as “inactive”.
`CCOC(=O)c1ccc(C)cc1` was tested, and the Potency was “inactive”.
In the case of `CNCCCCOc1ccccc1Cc1ccccc1`, the Potency is reported as “inactive”.
For `CC(C)(CC(=O)O)C(=O)O`, the Potency was “inactive”.
For `OC1(c2ccc(Cl)c(C(F)(F)F)c2)CCN(CCCC(c2ccc(F)cc2)c2ccc(F)cc2)CC1`, the Potency was “inactive”.
For `Nc1ccc([N+](=O)[O-])c(C(F)(F)F)c1`, the Potency was “inactive”.
For `Oc1cn2c(n1)Nc1ccc(Cl)c(Cl)c1C2`, the activity change, negative = inhibition was 0.842% [at 23.6 µM] (inactive).
For `c1cc[c]([Bi]([c]2ccccc2)[c]2ccccc2)cc1`, the Potency was “inactive”.
In the case of `CCCC(C)CO` (stereo not given), the Potency is reported as “inactive”.
With `Cc1cc(C)c(C)c(C)c1` the Potency was “inactive”.
For `CC1CCC2CC1C2(C)C` (stereo not given), the Potency was “inactive”.
For `NC(=O)C(=O)N/N=C/c1ccc([N+](=O)[O-])o1`, the Potency was “inactive”.
`[O-]/[N+](=N\O)c1ccccc1` was tested, and the Potency was “inactive”.
In the case of `OC[C@@H](O)[C@@H](O)[C@H](O)[C@@H](O)CO`, the Potency is reported as “inactive”.
With `FC(F)(F)c1ccccc1-n1ccnc1` the Potency was “inactive”.
`CC/C(C)=N/O` was tested, and the Potency was “inactive”.
`c1ccc2c(c1)ccc1ccccc12` was tested, and the Potency was “inactive”.
With `CN(C)C(=O)CNC(=O)Cc1ccccc1` the Potency was “inactive”.
In the case of `Cc1cccc(C)c1[N+](=O)[O-]`, the Potency is reported as “inactive”.
With `Cc1cc(O)c2c(c1)C(=O)c1cccc(O)c1C2=O` the Potency was “inactive”.
For `CCCCN(CCCC)c1ccc(C(=O)c2ccccc2C(=O)O)c(O)c1`, the Potency was “inactive”.
With `c1ccc2c(c1)c1cccc3ccc4cccc2c4c31` the Potency was “inactive”.
`CC(=O)CCC(C)C` was tested, and the Potency was “inactive”.
For `CC(C)CCOC(=O)c1ccccc1`, the Potency was “inactive”.
In the case of `NC[C@H]1O[C@H](O[C@H]2[C@H](O)[C@@H](O[C@H]3O[C@H](CO)[C@@H](O)[C@H](N)[C@H]3O)[C@H](N)C[C@@H]2N)[C@H](N)[C@@H](O)[C@@H]1O`, the activity change, negative = inhibition is reported as 0.27% [at 23.6 µM] (inactive).
With `O=S(=O)(Oc1ccc(Cl)cc1Cl)c1ccccc1` the Potency was “inactive”.
With `O=C(O)c1ccccc1-n1cc(C(=O)O)c(=O)c2cc(Nc3c(F)cc(F)cc3Cl)c(Cl)cc21` the Potency was “inactive”.
For `CC(C)NCC(O)COc1ccc(COCCOC(C)C)cc1` (stereo not given), the Potency was “inactive”.
